Growth data for 38 molecules are collected here from PubChem BioAssay (NCI).

Several values for one entry are separate records, joined by “and”; a condition that tells them apart may be missing. Equal entries are not always repeated. The panel holds about 83,000 compounds, 20% with a hit somewhere; the sample as a whole holds those more often.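 The endpoint reported here, percent growth, reads 100 for growth as untreated, 0 for no net growth and -100 for all cells dead.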 Activity calls are given as the source filed them. The calls were made as follows: active = growth percent below 10; inactive = the rest.

The experiment relates to UACC-62 melanoma. As to the kind of experiment: NCI-60 one-dose screen, 48 h (100 = growth as untreated, 0 = no growth, -100 = all killed). To be noted: 10 µM unless noted.
In the case of `Cc1ccc(NC(=S)C#N)cc1Cl`, the growth is -35.5% [100 µM] (active) and -95.7% [100 µM] (active).
For `CCOC(=O)C1C(C(C)C)C2(C#N)C(=N)OC1(C)C2(C#N)C#N` (stereo not drawn) the value was -51.6% [100 µM] (active) and -86.9% [100 µM] (active); for `CC1(C)CCC[C@]2(C)[C@@H](C=O)C(C=O)=CC[C@@H]12`, -87.9% [100 µM] (active) and 4.13% [100 µM] (active); for `C=C1C(=O)C2=CC1CCC(=O)C1(C)CCC(OC(C)=O)C(C)(C)C1CC2O` (stereo not drawn), -95.4% [100 µM] (active) and -100% [100 µM] (active).
The result for `COc1ccc2c(c1)C(N)=C(c1ccccc1)C2=O` reads 80.5% [100 µM] (inactive) and 28.2% [100 µM] (inactive); that for `C=C(C)C1CC2(C)C(C)CC(O)CC2C(OC(=O)C=C(C)C)C1O` (stereo not drawn), 9.73% [100 µM] (active) and 41.9% [100 µM] (inactive).
The result for `CC1=C(Cl)C[C@@H](/C(C)=C\Cl)O[C@@]1(O)C(Br)Br` reads 70.8% [100 µM] (inactive) and -44.8% [100 µM] (active); that for `COc1ccc(Nc2nc3ccc(C(F)(F)F)cc3nc2C(=O)O)cc1`, -46.2% [100 µM] (active) and -91.5% [100 µM] (active); that for `C=CCO/N=C/c1cc(NC(=S)c2ccoc2C)ccc1Cl`, -98.8% [100 µM] (active) and -100% [100 µM] (active).
For `COC(=O)[C@]1(C)CCC[C@@]2(C)[C@@H]3C[C@@H]4[C@H]5C[C@@]3(CC[C@@H]21)C[C@@]45C`, the growth was -98.2% [100 µM] (active) and -85.1% [100 µM] (active).
For `N=C1C(=N)c2ccccc2-c2ccccc21` the value was 53.6% [100 µM] (inactive) and -56.4% [100 µM] (active); for `CC1=C(C2=C(C)C(=O)C(=O)c3cc(C)ccc32)c2ccc(C)cc2C(=O)C1=O`, -92.5% [100 µM] (active) and -100% [100 µM] (active).
As to `O=C(CCc1ccccc1)ON1C(=S)NC(c2ccccc2)(c2ccccc2)C1=S`, the growth was -47.5% [100 µM] (active) and -5.8% [100 µM] (active).
For `CCOc1cc2c(cc1O)/C(=N\OC)C[C@@H]1[C@@H]2CC[C@]2(C)[C@@H](O)CC[C@@H]12` the value was -31.9% [100 µM] (active) and -75.8% [100 µM] (active); for `COc1c(/C=C/C=O)cc2c(c1OC)OCO2`, -90.2% [100 µM] (active) and -97.4% [100 µM] (active).
On to `C=c1c2ccccc2oc2nc3[nH]c(N)c(C#N)c(N)c3c(=N)c12`, for which the growth was 44.5% [100 µM] (inactive) and 0.738% [100 µM] (active).
The result for `COc1ccc2c(c1)C(OC)C1c3c(cc4c(c3-2)OCO4)CCN1C` (stereo not drawn) reads -93.1% [100 µM] (active) and -89.5% [100 µM] (active).
Consider `Fc1cccc(F)c1C1SCc2nc3cc4ccccc4cc3n21` (stereo not drawn), for which the growth is 21.7% [100 µM] (inactive) and 19.9% [100 µM] (inactive).
The result for `CCOC(=O)COc1cc(-c2ccccc2F)nc2cc3c(cc12)OCO3` reads 69.3% [100 µM] (inactive) and 35.8% [100 µM] (inactive); that for `C=C1C(=O)OC2CC1C(OC(=O)/C=C/c1ccccc1)C/C(C)=C/CC/C(C)=C/CCC2(C)O` (stereo not drawn), -95.6% [100 µM] (active) and -90.1% [100 µM] (active); that for `C=C(CO)C(=O)OC1CC(=C)C2CC(O)C(C)C2C2OC(=O)C(=C)C12` (stereo not drawn), 60.1% [100 µM] (inactive) and -100% [100 µM] (active).
For `C[C@@H]1CCC([C@@H](C)[C@H]2CC[C@H]3[C@@H]4CC[C@H]5C[C@@H](O)CC[C@]5(C)[C@H]4CC[C@]23C)=NC1` the value was -45.8% [100 µM] (active) and -54.1% [100 µM] (active).
For `O=Cc1ccc(-c2ccc(-c3ccc(CO)s3)o2)s1` the value was -65% [100 µM] (active) and -100% [100 µM] (active); for `Cc1c2c(c(C)c3c[n+](C)ccc13)Oc1ccccc1O2`, -77.7% [100 µM] (active) and -100% [100 µM] (active); for `COc1ccc(OC)c(Cc2cnc3nc(N)nc(N)c3c2C)c1`, 1.25% [100 µM] (active) and -100% [100 µM] (active).
`S=C1NC2=C(COc3ccccc32)C(c2ccc(Cl)cc2)N1` (stereo not drawn): the growth was -56.9% [100 µM] (active) and -100% [100 µM] (active).
The result for `CC1OC(OC2C(OC3CCC4(C)C(CCC5(C)C4CC=C4C6CC(C)(C)CCC6(C(=O)O)CCC45C)C3(C)CO)OCC(O)C2O)C(O)C(O)C1O` (stereo not drawn) reads -94% [100 µM] (active) and -96.7% [100 µM] (active).
The result for `O=C(O)CCCOc1cc(-c2ccccc2F)nc2cc3c(cc12)OCO3` reads 11.6% [100 µM] (inactive) and -54.7% [100 µM] (active); that for `CC1=CC[C@@H]2[C@@H](CC[C@@]2(C)O)C(C)(C)[C@H]1CC[C@@H]1[C@@]2(C)CC[C@@H](O)C(C)(C)O[C@@H]2CC[C@]1(C)O`, -81.4% [100 µM] (active) and -96.9% [100 µM] (active).
The result for `CC(C)(C)N/N=C(/Cc1nc2c3c(ccc2[nH]c1=O)C(=O)c1ccccc1C3=O)C(=O)NC1=C(Cl)C(=O)c2ccccc2C1=O` reads 22.1% [100 µM] (inactive) and 1.57% [100 µM] (active).
`O=C(/C=C/c1ccccc1)CCC1C(=O)c2ccccc2C1=O`: the growth was 41.6% [100 µM] (inactive) and 19.1% [100 µM] (inactive).
Consider `COc1ccc2nc3c4c(nccc4c2c1)-c1ncccc1C3=O`, for which the growth is -95.8% [50 µM] (active) and -100% [50 µM] (active).
For `CC1(C=O)CCC23COC4(CCC5C6(C)CCC(OC7OCC(OC8OC(CO)C(O)C(OC9OC(CO)C(O)C(O)C9O)C8OC8OCC(O)C(O)C8O)C(O)C7OC7OC(CO)C(O)C(O)C7O)C(C)(C)C6CCC5(C)C4(C)CC2O)C3C1` (stereo not drawn) the value was -69% [100 µM] (active) and -57.3% [100 µM] (active); for `Cn1c(COC(=O)NC2CCCCC2)c(COC(=O)NC2CCCCC2)c2ccc3cc(Cl)c(Cl)cc3c21`, -50.6% [100 µM] (active); for `CCOc1ccc(NC(=O)/C(=N\N)C(C(=O)OC)c2nc3ccc(Cl)cc3[nH]c2=O)cc1` (stereo not drawn), 79.7% [100 µM] (inactive) and 57.3% [100 µM] (inactive).
For `On1c(-c2ccccc2)nc2ccccc2c1=S` the value was -68.5% [100 µM] (active) and -97.5% [100 µM] (active); for `Cc1ccc(/C=N/Nc2cc(C)c3cccc(C)c3n2)s1`, -91.7% [100 µM] (active) and -100% [100 µM] (active); for `Cc1cc(O)c2c(c1)C(=O)C(c1c(C)cc3c(c1O)C(=O)C1OC1C3=O)=CC2=O` (stereo not drawn), -91.9% [100 µM] (active) and -93.6% [100 µM] (active).
